Calls of active or inactive are those of the source. A call without a number means that no potency is given here. Calls follow the shape of the dose curve; as a rule, active = well fitted activation curve with a large enough effect; inconclusive = small, poorly fitted or top-dose-only effect; inactive = no such curve, though single readings can be large or run the other way.
Assay: Confirmatory qHTS for Identification of Small Molecule Activators of Huntingtin-Antisense Promoter Activity
Settings: HEK293 HTT-AS promoter firefly luciferase reporter, 24 h; series mostly up to 57.5 µM
Procedure, shortened: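 2,500 luciferase reporter HEK293 cells/well; 24 h culture; cpds up to 57.5 uM final, PTC124 50 uM ctrl; 24 h, 37C; Dual-Glo FLuc reagent, 10 min RT; lum. Norm.: vehicle 0%, zero RLU -100%.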
With CCC(=O)N1CCc2cc(S(=O)(=O)NCCC(=O)Nc3ccc(CC)cc3)ccc21 the Potency was “inactive”. With Cc1cc(SCC(=O)Nc2nsc(-c3ccc(C(C)(C)C)cc3)n2)nc2ccccc12 the Potency was 2.69 µM (active). For O=C(NCc1cccnc1)C(=O)NCC(c1cccnc1)N1CCN(c2ccccc2F)CC1 (stereo unspecified), the Potency was “inactive”. For COc1ccccc1CCNC(=O)C(=O)NCC(c1cccs1)S(=O)(=O)c1ccccc1 (stereo unspecified), the Potency was “inactive”. With Cc1ccc(-n2ccnc(NCCc3ccc(S(N)(=O)=O)cc3)c2=O)c(C)c1 the Potency was “inactive”. With Cc1cc(NC(=O)CN(C)S(=O)(=O)c2ccc3c(c2)CCC(=O)N3)ccc1Br the Potency was “inactive”. For COc1ccc(Nc2c3c(nc4ccc(NC(=O)/C=C/c5cccc(OC)c5OC)cc24)CCCC3)cc1OC, the Potency was “inactive”. For COc1cc(CNC(=O)c2ccc3nc(Cc4ccccc4)oc3c2)cc(OC)c1OC, the Potency was “inactive”. In the case of CCN(Cc1ccccc1)C(=O)c1cc(-c2ccccc2)n[nH]1, the Potency is reported as 0.953 µM (active). For Cc1cccc(-n2nc(C)c(C(=O)Nc3cc(C)ccc3C)c2-n2cccc2)c1, the Potency was “inactive”. For COc1cc2ccccc2cc1C(=O)N1CCN(c2nc3ccc(F)cc3s2)CC1, the Potency was “inactive”. For Cn1c(CN2CCCCC2)nc2cc(NC(=O)c3ccc(Cl)cc3)ccc21, the Potency was “inactive”. In the case of CC(C)Oc1ccc(C(=O)N(Cc2ccco2)c2ccccn2)cc1, the Potency is reported as 2.69 µM (active). In the case of O=C(Nc1cccc(Cl)c1)c1c(NC(=O)C(F)(F)F)sc2c1CCCC2, the Potency is reported as “inactive”. In the case of Cn1c(=O)n(C)c2cc(NS(=O)(=O)c3ccccc3)c(NCc3ccccc3)cc21, the Potency is reported as “inactive”. In the case of CC1CCCCN1S(=O)(=O)c1ccc2c(c1)oc(=O)n2CC(=O)Nc1ccc(Cl)cc1 (stereo unspecified), the Potency is reported as “inactive”.
Potency is read from the fitted curve at half-maximal effect.
